# HCV inh: inhibitors of hepatitis C virus infection | Huh7.5.1 HCVcc-Cre infection, luciferase reporter, 44 h | Potency, µM (doses to about 41.8 µM), for inactives: at the highest dose activity change, negative = inhibition, usual class: inhibitors | 340,000 tested, 3.4% active | AID 651820; active means well fitted inhibition curve with a large enough effect; inconclusive means small, poorly fitted or top-dose-only effect, or another doubt; inactive means no such curve, though single readings can be large or run the other way; further: potency means the concentration at half of the fitted maximal effect
#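 1,000 cells/well; 4 h culture; + compound; + HCVcc-Cre (~0.5 moi); 44 h; luciferase substrate, RT 15 min; read 15 sec.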
# FMDV antiviral: blocks foot and mouth disease virus | FMDV antiviral cell-based qHTS | Potency, µM (doses to about 57.9 µM), without a hit: at the highest dose activity change, negative = inhibition, actives largely listed as inhibitors | 410,000 tested, 1.2% active; calls by dose curve; tested in HEK293T cells; further: read-out not given here; potency means the concentration at half of the fitted maximal effect; nearly all actives have a fitted effect of over 45% in size
# Marburg entry inh: Marburg virus entry inhibition. Marburg virus pseudotyped entry inhibition, cell reporter. Potency, µM (doses to about 37.8 µM), for the others: at the top dose activity change, negative = inhibition, actives largely listed as inhibitors. 300,000 tested, 1.8% active; calls by dose curve; tested in HEK293 cells; further: potency means the concentration at half of the fitted maximal effect
# HCMV antiviral: blocks human cytomegalovirus replication. activity change, negative = inhibition, % at 57.5 µM. 410,000 tested, 4.5% active. HFF cells, HCMV-luciferase reporter, 72 h; hits give low values; in the data active means activity change below about -60%; inconclusive means no clear call, values can overlap the other calls; inactive means above about -39%
#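 Human foreskin fibroblasts infected with luciferase-reporter HCMV at MOI 1 PFU/cell, compounds at two doses. Luciferase measured 72 h post infection; normalized to buffer-only basal and Salinomycin (10uM) controls.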
# LASV entry inh: inhibitors of Lassa virus binding or cell entry | Lassa virus pseudotype entry inhibition, cell reporter | Potency, µM (doses to about 37.9 µM), without a hit: at the top dose activity change, negative = inhibition, actives largely listed as inhibitors | 300,000 tested, 1.2% active; calls by dose curve; tested in HEK293 cells; further: potency means the concentration at half of the fitted maximal effect; nearly all actives have a fitted effect of over 50% in size
# Active calls of the source: *; ? = inconclusive; . = not tested or not shown; [ ] = another dose, or the depositor's remark. In the library only some 7.9% were active in any assay of this set; here they are far more common. On the % scale 0 is the no-effect control and ±100 the full control effect.
SMILES,HCV inh,FMDV antiviral,Marburg entry inh,HCMV antiviral,LASV entry inh
Cc1ccc(NC(=O)c2ccc3ncsc3c2)cc1S(=O)(=O)N(C)C,.,.,.,133,.
COc1cccc(CNCc2ccc(OC)c3ccccc23)c1OC,?,-15%,?,19,?
O=C(Nc1ccc(Cl)c(S(=O)(=O)N2CCCCC2)c1)c1cccnc1,14µM*,0%,.,0,.
COc1ccc(N(C(=O)c2ccc(OC)c(OC)c2)S(=O)(=O)c2ccc(Cl)cc2)cc1,.,-16%,.,-7,?
Cc1cccc(NC(=O)CN2C(=O)c3cccnc3Oc3ccc(Cl)cc32)c1C,.,-6%,.,0,3%[46.1 µM]
CCN1CCN(Cc2ccc(NC(=O)c3cc(NC(=O)c4cnnc5ccccc45)cc(OC)c3)cc2C(F)(F)F)CC1,?,-19%,.,-94*,.
Fc1ccccc1C(NCCc1ccc(Cl)cc1)c1nnc(-c2ccccc2)o1 (centres undefined),.,-13%,-27%[46.1 µM],6,-11%[46.1 µM]
CN(Cc1ccccc1)CC(O)COc1ccc(CNCc2ccc(Cl)s2)cc1 (centres undefined),?,-14%,2.5µM*,?,?
CCOc1ccc(N(C)S(=O)(=O)c2ccc(C)c(C(=O)OCC(=O)c3c[nH]c4ccccc34)c2)cc1,0%,-12%,1.4µM*,?,7%
O=C(CCc1ccccc1)Nc1cc2c3c(c1)CCC(=O)N3CCC2,?,-5%,-3%,-99*,-13%
COc1ccc(S(=O)(=O)NCc2cccnc2)cc1NC(=O)c1ccccc1,-7%,83%,12%[46.1 µM],-31,.
COc1ccc(-c2nc3ccccn3c2Cl)cc1,?,?,?,-34,3.5µM*
COc1ccc(CNC(=O)c2cc3c(=O)n(Cc4cccs4)ccc3nc2C)cc1,.,10%,.,-3,-26%[46.1 µM]
CCOC(=O)c1[nH]nc(-c2c(O)cc(C)cc2O)c1-c1csc(C)n1,10%,-13%,12%,-22,-1%
COc1ccccc1Nc1nnc(SCC2CCCCO2)s1 (centres undefined),7.9µM*,-48%,7.1µM*,90,.
COc1ccc(-c2c[n+]3c(n2-c2c(C)n(C)n(-c4ccccc4)c2=O)CCCCC3)cc1,16%,27%,?,1,-9%
O=C(CC1(O)C(=O)N(C/C=C/c2ccccc2)c2ccccc21)c1ccccn1 (centres undefined),-10%,-16%,-15%,-71*,?
O=C(c1ccc(COc2ccc(Br)cc2)o1)N1N=C(C(F)F)CC1(O)C(F)F (centres undefined),?,25µM*,?,2,-56%
Cc1ccccc1NC(=O)Cn1c(=O)n(CCC(=O)N2CCc3ccccc3C2)c(=O)c2ccccc21,.,12%,11%[46.1 µM],13,2%[46.1 µM]
O=C(COC(=O)c1ccccc1C(=O)N1CCN(c2ccccc2)CC1)Nc1ccc(F)cc1,?,-28%,?,-24,-41%
C=CCC(C)(NCc1ccccc1)C(=O)OCC (centres undefined),.,.,20%[14.2 µM],.,.
O=C(CN(c1cccc(Br)c1)S(=O)(=O)c1ccccc1)N/N=C/c1cc([N+](=O)[O-])ccc1O,?,?,?,-94*,?
O=C(CCN1CCN(CCO)CC1)N1c2ccccc2Sc2ccc(C(F)(F)F)cc21,13µM*,-5%,-6%,35,.
c1coc(CNc2c3c(nc4ncnn24)CCCC3)c1,-26%,-22%,-8%[46.1 µM],11,7%
COc1ccc(CN2CCC(C(=O)c3ccc(Cl)cc3)CC2)cc1,11µM*,-17%,.,-37,.
SMILES,HCV inh,FMDV antiviral,Marburg entry inh,HCMV antiviral,LASV entry inh
O=C(Nc1ccc(N2CCCCC2)c(Cl)c1)c1cccnc1,?,9%,1µM*,-78*,0.89µM*
N#Cc1ccc(-c2ccc(OCC(O)Cn3nnc4ccccc43)cc2)cc1 (centres undefined),?,28µM*,?,-37,1%
Cc1ccc(CNCC(=O)Nc2ccc(C)cc2Br)cc1,17%,18%,-5%,-64*,-11%
NC(=O)CSc1nc(C23CC4CC(CC(C4)C2)C3)nc2ccccc12,3%,-14%,.,-36,.
CC(C)CC(=O)NCC(c1ccc2c(c1)OCO2)N1CCN(c2ccccc2)CC1 (centres undefined),.,-16%,.,19,9%[46.1 µM]
CCCCCn1c(N)c(C(=O)NCCN2CCOCC2)c2nc3ccccc3nc21,-5%,?,?,-40,?
CCN1/C(=C(\O)c2ccccc2)C(=O)c2ccccc2S1(=O)=O,6%,0%,?,-88*,5%
O=c1c(-c2cc(F)cc(F)c2)nc2cnc(N3CCNCC3)nc2n1Cc1ccc(F)cc1,.,-4%,.,.,.
COc1ccc(/C=N/n2c(-c3cc(C)[nH]n3)n[nH]c2=S)cc1,1%,-4%,0%,?,?
CC(OC(=O)c1ccc(Cl)c(S(=O)(=O)N2CCOCC2)c1)C(=O)NC1CCCCC1C (centres undefined),5%,?,-4%,-8,?
O=C(Cc1ccccc1)c1ccccc1C(=O)N1CCCCC1,3.2µM*,44%,?,14,1%
Cc1cccc(NC(=O)CSc2nc(=O)n(CCN3CCOCC3)c3c2CCC3)c1,.,-12%,.,35,-14%[46.1 µM]
C=C(C)c1cccc(C(C)(C)NC(=O)Nc2nnc(C(C)C)s2)c1,?,?,.,-101*,.
O=S(=O)(c1ccc2[nH]c3c(c2c1)CCCC3)N1CCN(c2cccc(C(F)(F)F)c2)CC1,.,-16%,.,-13,?
O=C(C(=O)N1CCOCC1)c1cn(Cc2ccccc2Cl)c2ccccc12,4%,8%,.,-38,.
CN(c1ccccc1)S(=O)(=O)c1cccc(C(=O)Nc2cccc(C(=O)NC3CC3)c2)c1,?,?,-29%,-19,-33%
CCOC(=O)Cc1csc(NC(=O)c2ccc(C)cc2)n1,22%,-11%,-3%[46.1 µM],-25,.
CCOC(=O)C1=C(c2ccccc2)NC(=S)NC1c1ccc(Cl)c([N+](=O)[O-])c1 (centres undefined),?,.,-32%,.,-18%
CCCCOC(=O)c1ccc(NC(=O)c2ccc3c(c2)CCCN3S(C)(=O)=O)cc1,.,?,?,-12,?
Cc1ccc(C(=O)OCC(=O)c2c[nH]c3ccccc23)cc1S(=O)(=O)N1CCCCC1,32µM*,-12%,?,-37,?
CCOC(=O)c1cnc2ccc(Cl)cc2c1Nc1ccc(N2CCOCC2)cc1,.,22µM*,-3%[46.1 µM],9,?
O=C(/C=C/c1cccc(F)c1)NC1CCN(Cc2ccccc2)CC1,-23%,-16%,-2%[46.1 µM],-63*,5%
COc1ccc(C)cc1NC(=O)CCS(=O)(=O)c1cc2c3c(c1)CCN3C(=O)CC2,.,-10%,.,12,9%[46.1 µM]
O=C(CSc1nc(C2CC2)nc2ccccc12)Nc1ccccc1N1CCOCC1,?,25µM*,.,-72*,.
O=C(c1ccc(-c2ccc([N+](=O)[O-])cc2)o1)N1CCN(S(=O)(=O)c2cccs2)CC1,8%,?,-9%,-61*,-12%
CN1CCN(C(=O)CN2C(=O)NC(C)(c3ccc4ccccc4c3)C2=O)CC1 (centres undefined),-16%,-14%,-2%,?,2%

# Source: PubChem BioAssay (National Center for Advancing Translational Sciences (NCATS))
